Experimental data as given in PubChem BioAssay (Tox21).
Results filed as inconclusive are left out. Where a call stands in place of a potency, no number is given. Values without a mark were called inactive. Calls of active or inactive are those of the source. Unless noted, calls follow the shape of the dose curve; as a rule, active = well fitted curve in the direction sought with a large enough effect in the repeat runs; inconclusive = weak or mixed curves; inactive = no such curve, though single readings can be large; an effect the other way counts as inactive or inconclusive.

What was measured:
[1] = qHTS assay to identify small molecule antagonists of the thyroid receptor (TR) signaling pathway (AID 743065); also: series mostly up to about 70 µM; nearly all actives have a fitted effect of over 55% in size
Procedure, shortened: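 GH3.TRE-Luc rat pituitary cells (two TREs driving luciferase) were dosed with compound, then stimulated with 1 nM T3 (final) for 23.5 h at 37 C. ONE-Glo luminescence was the read-out, with CellTiter-Fluor fluorescence as the cytotoxicity counter-screen.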

[2] = test system: thyroid hormone receptor (rat, GH3 cells); assay: qHTS assay to identify small molecule agonists of the thyroid receptor (TR) signaling pathway (AID 743066; calls by dose curve)
[3] = target: Estrogen receptor (Homo sapiens) (UniProt P03372); assay: qHTS assay to identify small molecule antagonists of the estrogen receptor alpha (ER-alpha) signaling pathway (AID 743069; active = well fitted curve in the direction sought with a large enough effect in the signal ratio in the repeat runs, not every such curve was filed as active; the % refers to the signal ratio)
Sequence of Estrogen receptor (Homo sapiens) (P03372 whole entry, looked up): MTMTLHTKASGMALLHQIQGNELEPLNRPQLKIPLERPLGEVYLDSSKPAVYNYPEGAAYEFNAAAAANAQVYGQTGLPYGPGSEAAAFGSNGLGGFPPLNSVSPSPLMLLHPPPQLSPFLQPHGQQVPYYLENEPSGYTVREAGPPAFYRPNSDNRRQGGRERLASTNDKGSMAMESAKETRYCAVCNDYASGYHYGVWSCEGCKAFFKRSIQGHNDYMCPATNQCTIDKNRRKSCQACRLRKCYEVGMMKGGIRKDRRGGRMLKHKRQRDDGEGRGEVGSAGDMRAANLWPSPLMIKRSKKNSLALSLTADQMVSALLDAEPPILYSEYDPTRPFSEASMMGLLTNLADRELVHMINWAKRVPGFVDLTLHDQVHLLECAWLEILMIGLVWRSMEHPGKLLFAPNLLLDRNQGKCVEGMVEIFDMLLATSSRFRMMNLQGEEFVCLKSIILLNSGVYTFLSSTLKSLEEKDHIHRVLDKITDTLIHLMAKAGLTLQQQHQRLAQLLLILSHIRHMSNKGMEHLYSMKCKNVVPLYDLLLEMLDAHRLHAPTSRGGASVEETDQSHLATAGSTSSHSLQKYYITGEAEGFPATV
Procedure, shortened: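 Beta-lactamase FRET fluorescence is read after 2 hr at room temperature with LiveBLAzer B/G substrate. Before that, ER-alpha-bla HEK293 cells sit 4 hr after plating, then receive compound plus 17beta-estradiol and incubate 18 hr at 37C.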

[4] = qHTS assay to identify small molecule antagonists of the estrogen receptor alpha (ER-alpha) signaling pathway - cell viability counter screen (AID 743074; calls by dose curve;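 also: HEK293 cells carrying ER-alpha-UAS-bla reporter stimulated with 17beta-estradiol; nearly all actives have a fitted effect of over 45% in size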)
[5] = target: Estrogen receptor (Homo sapiens) (UniProt P03372); assay: qHTS assay to identify small molecule agonists of the estrogen receptor alpha (ER-alpha) signaling pathway (AID 743075; calls by dose curve;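 also: HEK293 GripTite cells with ER-alpha and UAS-driven beta-lactamase reporter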)
[6] = target: Estrogen receptor (Homo sapiens) (UniProt P03372); assay: qHTS assay to identify small molecule agonists of the estrogen receptor alpha (ER-alpha) signaling pathway using the BG1 cell line (AID 743079); also: nearly all actives have a fitted effect of over 20% in size; also: potency is read from the fitted curve at half-maximal effect
[7] = qHTS assay to identify small molecule antagonists of the estrogen receptor alpha (ER-alpha) signaling pathway using the BG1 cell line (AID 743080; calls by dose curve;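 also: BG1 cells stimulated with 17beta-estradiol alongside compound; series mostly up to about 70 µM; nearly all actives have a fitted effect of over 25% in size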)
Procedure, shortened: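 Seeding, 24 h rest, compound transfer from DMSO, 17beta-estradiol addition, 21.5 h incubation, CellTiter-Fluor (30 min, 37 C), then ONE-Glo (30 min, room temperature): this sequence was run on BG1-Luc-4E2 reporter cells.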

[8] = qHTS assay to identify small molecule antagonists of the estrogen receptor alpha (ER-alpha) signaling pathway using the BG1 cell line - cell viability counter screen (AID 743081);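 also: compound given together with 17beta-estradiol as the ER stimulus; series mostly up to about 70 µM; nearly all actives have a fitted effect of over 45% in size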
Aromatase (Homo sapiens) = Aromatase (Homo sapiens) (UniProt P11511); assay: qHTS assay to identify aromatase inhibitors (AID 743083); also: series mostly up to about 70 µM; nearly all actives have a fitted effect of over 55% in size
Sequence of Aromatase (Homo sapiens) (P11511 whole entry, looked up): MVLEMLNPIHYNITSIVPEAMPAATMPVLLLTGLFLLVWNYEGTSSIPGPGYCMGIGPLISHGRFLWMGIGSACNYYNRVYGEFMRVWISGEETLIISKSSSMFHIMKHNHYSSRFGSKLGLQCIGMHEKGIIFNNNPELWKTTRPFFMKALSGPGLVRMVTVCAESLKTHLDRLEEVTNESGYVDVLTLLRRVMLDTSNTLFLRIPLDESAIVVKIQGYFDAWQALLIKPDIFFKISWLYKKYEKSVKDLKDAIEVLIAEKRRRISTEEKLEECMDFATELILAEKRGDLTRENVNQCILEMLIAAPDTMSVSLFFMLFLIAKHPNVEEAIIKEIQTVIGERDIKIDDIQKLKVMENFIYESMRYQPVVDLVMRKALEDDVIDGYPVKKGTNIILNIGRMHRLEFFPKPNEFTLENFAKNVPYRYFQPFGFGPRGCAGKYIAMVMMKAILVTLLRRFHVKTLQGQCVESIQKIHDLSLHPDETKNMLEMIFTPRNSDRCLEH

[9] = qHTS assay to identify aromatase inhibitors - cell viability counter screen (AID 743084);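 also: cells stimulated with testosterone during compound exposure; nearly all actives have a fitted effect of over 55% in size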

Row | Compound | Potency [1] | outcome [2] | Potency [3] | Potency [4] | Potency [5] | Potency [6] | Potency [7] | outcome [8] | outcome (Aromatase (Homo sapiens)) | Potency [9] | activity, negative = inhibition [1] | activation [2] | activity, negative = inhibition [3] | activity, negative = cytotoxicity [4] | activation [5] | activation [6] | activity change, negative = inhibition [7] | activity change, negative = cytotoxicity [8] | activity, negative = inhibition (Aromatase (Homo sapiens))
1 | CC1=NN(c2cccc(S(=O)(=O)O)c2)C(=O)C1 | inactive | inactive | inactive | inactive | inactive | inactive | inactive | inactive | inactive | inactive |  |  |  |  |  |  |  |  | 
2 | CC(C)c1ccc2ncccc2c1 | inactive | inactive | inactive | inactive | inactive | inactive | inactive | inactive | inactive | inactive |  |  |  |  |  |  |  |  | 
3 | COCCOC[C@H](CC1(C(=O)NC2CCC(C(=O)O)CC2)CCCC1)C(=O)Oc1ccc2c(c1)CCC2 (stereo partly drawn) | inactive | inactive | inactive | inactive | inactive | inactive | inactive | inactive | inactive |  |  |  |  |  |  |  |  |  | 
4 | CCCCCCC1CCC(=O)O1 (stereo not drawn) | inactive | inactive | inactive | inactive | inactive | inactive | inactive | inactive | inactive | inactive |  |  |  |  |  |  |  |  | 
5 | CC1(C)OC[C@@H](COC(=O)CCc2ccc(OC[C@@H](O)CNCCNC(=O)N3CCOCC3)cc2)O1 | inactive | inactive | inactive | inactive | inactive | inactive | inactive | inactive | inactive | inactive |  |  |  |  |  |  |  |  | 
6 | CCCOC(=O)CC | inactive | inactive | inactive | inactive | inactive | inactive | inactive | inactive | inactive | inactive |  |  |  |  |  |  |  |  | 
7 | CO[Si](C)(OC)c1ccccc1 | inactive | inactive | inactive | inactive | inactive | inactive | inactive | inactive | inactive | inactive |  |  |  |  |  |  |  |  | 
8 | CC1=CC(=O)[C@H]2C[C@@H]1C2(C)C | inactive | inactive | inactive | inactive | inactive | inactive | inactive | inactive | inactive | inactive |  |  |  |  |  |  |  |  | 
9 | O=C(O)c1cc(C(=O)O)cc(C(=O)O)c1 | inactive | inactive | inactive | inactive | inactive | inactive | inactive | inactive | inactive | inactive |  |  |  |  |  |  |  |  | 
10 | O=C(O)CC(C(=O)O)S(=O)(=O)O (stereo not drawn) | inactive | inactive | inactive | inactive | inactive | inactive | inactive | inactive | inactive | inactive |  |  |  |  |  |  |  |  | 
11 | COc1ccc2cc1Oc1cc3c(cc1OC)CC[N+](C)(C)[C@H]3Cc1ccc(cc1)Oc1c(OC)c(OC)cc3c1[C@@H](C2)[N+](C)(C)CC3 | inactive | inactive | inactive | inactive | inactive | inactive | inactive | inactive | inactive | inactive |  |  |  |  |  |  |  |  | 
12 | CCOC(=O)CCC(=O)OCC | inactive | inactive | inactive | inactive | inactive | inactive | inactive | inactive | inactive | inactive |  |  |  |  |  |  |  |  | 
13 | CC(=O)c1cnccn1 | inactive | inactive | inactive | inactive | inactive | inactive | inactive | inactive | inactive | inactive |  |  |  |  |  |  |  |  | 
14 | CC(C)CCCO | inactive | inactive | inactive | inactive | inactive | inactive | inactive | inactive | inactive | inactive |  |  |  |  |  |  |  |  | 
15 | Cc1ccc(-c2ncc(Cl)cc2-c2ccc(S(C)(=O)=O)cc2)cn1 | inactive | inactive | inactive | inactive | inactive | inactive | inactive | inactive | inactive | inactive |  |  |  |  |  |  |  |  | 
16 | Cc1ccc(C(=O)c2ccccc2)cc1 | inactive | inactive | inactive | inactive | inactive | 21.7 µM (active) | inactive | inactive | inactive | inactive |  |  |  |  |  |  |  |  | 
17 | CCCCCC(=O)OCCc1ccccc1 | inactive | inactive | inactive | inactive | inactive | inactive | inactive | inactive | inactive | inactive |  |  |  |  |  |  |  |  | 
18 | c1ccc(Cc2ccccc2)cc1 | inactive | inactive | inactive | inactive | inactive | inactive | inactive | inactive | inactive | inactive |  |  |  |  |  |  |  |  | 
19 | CC1OC1C1CCC2(C)OC2C1 (stereo not drawn) | inactive | inactive | inactive | inactive | inactive | inactive | inactive | inactive | inactive | inactive |  |  |  |  |  |  |  |  | 
20 | C=C[Si](OC(C)=O)(OC(C)=O)OC(C)=O | inactive | inactive | inactive | inactive | inactive | inactive | inactive | inactive | inactive | inactive |  |  |  |  |  |  |  |  | 
21 | CCCCCCCC1CCCC1=O (stereo not drawn) | inactive | inactive | inactive | inactive | inactive | inactive | inactive | inactive | inactive | inactive |  |  |  |  |  |  |  |  | 
22 | Cc1cc(C)c(N=Nc2c(O)c(S(=O)(=O)O)cc3cc(S(=O)(=O)O)ccc23)cc1C |  |  |  |  |  |  |  |  |  |  | -3.21% [at 8.44 µM] | 0.237% [at 8.08 µM] | -5.6% [at 6.71 µM] | -15.7% [at 6.72 µM] | -3.26% [at 6.71 µM] | 5.28% [at 8.47 µM] | -1.62% [at 8.47 µM] | -6.97% [at 8.47 µM] | -5.99% [at 8.47 µM]
